According to PubChem BioAssay AID1159580 (chemical genetic matrix, 2015):
Where “and” joins values, the source holds several entries; their conditions need not be identical. Equal entries are not always repeated. Among all 5,500 compounds or so, about 2,000 (36%) were called active. Another 18% or so got no clear call; they are omitted. No stated cut-off is given here; in the data, active means normalized growth mostly below about 0.91 (no sharp cut-off); inconclusive means no clear call, values can overlap the other calls; inactive means mostly above about 0.92. Some of the results follow.

Assay: chemical genetic growth profiling, strain panel (AID 1159580);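 further: tested at 20 µM; growth read once vehicle control cultures reached saturation at 30 °C; 1 = growth at the plate median or of vehicle wells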
Details: S. cerevisiae deletion strains, growth OD

Measured: normalized growth

Nc1ccc(N=Nc2ccccc2)c(N)n1
active: locus YAL021C, strain ccr4, stronger effect = lower value 0.597 | locus YAL026C, strain drs2, stronger effect = lower value 0.262 | locus YAL030W, strain snc1, stronger effect = lower value 0.909 | locus YBL061C, strain skt5, stronger effect = lower value 0.841 | locus YBR009C, strain hhf1, stronger effect = lower value 0.635 | locus YBR021W, strain FUR4, stronger effect = lower value 1.16 [resistant] | locus YBR023C, strain chs3, stronger effect = lower value 0.764 | locus YBR231C, strain swc5, stronger effect = lower value 0.742 | locus YBR279W, strain paf1, stronger effect = lower value 0.807 | locus YCL011C, strain gbp2, stronger effect = lower value 0.78 | locus YCL016C, strain dcc1, stronger effect = lower value 0.739 | locus YCL069W, strain vba3, stronger effect = lower value 0.725 | locus YDL192W, strain arf1, stronger effect = lower value 0.901 | locus YDR069C, strain doa4, stronger effect = lower value 0.846 | locus YDR137W, strain rgp1, stronger effect = lower value 0.351 | locus YDR195W, strain ref2 1.61 [resistant] | locus YDR297W, strain sur2, stronger effect = lower value 0.828 | locus YDR334W, strain swr1, stronger effect = lower value 0.833 | locus YDR335W, strain msn5, stronger effect = lower value 0.785 | locus YDR392W, strain spt3, stronger effect = lower value 0.6 | locus YEL003W, strain gim4, stronger effect = lower value 0.712 | locus YEL061C, strain CIN8 (second series), stronger effect = lower value 0.838 | locus YER015W, strain faa2, stronger effect = lower value 0.794 | locus YER016W, strain bim1, stronger effect = lower value 0.853 | locus YER111C, strain swi4, stronger effect = lower value 0.801 | locus YER155C, strain BEM2 (second series), stronger effect = lower value 0.226 | locus YFR010W, strain ubp6, stronger effect = lower value 0.862 | locus YGL173C, strain kem1, stronger effect = lower value 0.668 | locus YGL227W, strain vid30, stronger effect = lower value 0.83 | locus YGL240W, strain doc1, stronger effect = lower value 0.832 | locus YGL253W, strain hxk2, stronger effect = lower value 0.695 | locus YGR135W, strain pre9, stronger effect = lower value 0.854 | locus YHR013C, strain ard1, stronger effect = lower value 0.573 | locus YHR027C, strain rpn1, stronger effect = lower value 0.798 | locus YHR142W, strain chs7, stronger effect = lower value 0.543 | locus YJL095W, strain BCK1 (second series), stronger effect = lower value 0.478 | locus YJL129C, strain trk1, stronger effect = lower value 1.14 [resistant] | locus YJL164C, strain tpk1, stronger effect = lower value 0.759 | locus YJL166W, strain qcr8, stronger effect = lower value 0.494 | locus YJL187C, strain SWE1, stronger effect = lower value 0.727
inactive: locus YAL013W, strain DEP1, stronger effect = lower value 0.984 | locus YBR171W, strain sec66, stronger effect = lower value 0.96 | locus YBR229C, strain ROT2, stronger effect = lower value 1 | locus YCL029C, strain bik1, stronger effect = lower value 1.03 | locus YCR088W, strain abp1, stronger effect = lower value 0.945 | locus YDL005C, strain med2, stronger effect = lower value 1 | locus YDL035C, strain GPR1, stronger effect = lower value 0.932 | locus YDL040C, strain nat1, stronger effect = lower value 0.978 | locus YDL074C, strain BRE1, stronger effect = lower value 0.866 | locus YDL101C, strain DUN1, stronger effect = lower value 0.968 | locus YDL134C, strain PPH21, stronger effect = lower value 0.999 | locus YDL185W, strain tfp1, stronger effect = lower value 0.998 | locus YDR001C, strain nth1, stronger effect = lower value 1 | locus YDR101C, strain arx1, stronger effect = lower value 0.995 | locus YDR150W, strain NUM1, stronger effect = lower value 1.01 | locus YDR159W, strain sac3, stronger effect = lower value 0.884 | locus YDR162C, strain NBP2, stronger effect = lower value 0.939 | locus YDR318W, strain mcm21, stronger effect = lower value 0.951 | locus YDR388W, stronger effect = lower value 0.997 | locus YDR502C, strain sam2, stronger effect = lower value 0.954 | locus YEL037C, strain rad23, stronger effect = lower value 0.922 | locus YEL061C, strain CIN8, stronger effect = lower value 0.997 | locus YER110C, stronger effect = lower value 1.01 | locus YER155C, strain BEM2, stronger effect = lower value 1.03 | locus YER167W, strain BCK2, stronger effect = lower value 1.02 | locus YGL078C, strain dbp3, stronger effect = lower value 0.937 | locus YGL086W, strain mad1, stronger effect = lower value 0.971 | locus YGL167C, strain pmr1, stronger effect = lower value 0.977 | locus YGL248W, strain PDE1, stronger effect = lower value 0.989 | locus YGR078C, strain PAC10, stronger effect = lower value 0.918 | locus YGR229C, strain SMI1, stronger effect = lower value 0.996 | locus YGR252W, strain gcn5, stronger effect = lower value 0.943 | locus YHR030C, strain SLT2, stronger effect = lower value 0.995 and 0.956 | locus YHR079C, strain IRE1 (second series), stronger effect = lower value 0.99 | locus YHR079C, strain IRE1, stronger effect = lower value 0.965 | locus YHR094C, strain hxt1, stronger effect = lower value 1.02 | locus YHR129C, strain ARP1, stronger effect = lower value 1.01 | locus YHR200W, strain rpn10, stronger effect = lower value 0.983 | locus YIL066C, strain RNR3, stronger effect = lower value 0.956 | locus YIL073C, strain SPO22, stronger effect = lower value 0.972 | locus YIL125W, strain kgd1, stronger effect = lower value 1.02 | locus YIR030C, strain dcg1, stronger effect = lower value 1.02 | locus YJL092W, strain hpr5, stronger effect = lower value 0.945 | locus YJL095W, strain BCK1, stronger effect = lower value 0.833 and 0.952 | locus YJL115W, strain asf1, stronger effect = lower value 1.01 | locus YJL134W, strain LCB3, stronger effect = lower value 1 | locus YJL154C, strain vps35, stronger effect = lower value 0.98 | locus YJL168C, strain set2, stronger effect = lower value 1 | locus YJL187C, strain SWE1 (second series), stronger effect = lower value 0.961 | locus YJR043C, strain POL32, stronger effect = lower value 0.984 | locus YJR066W, strain TOR1, stronger effect = lower value 0.91
